This is one part of the list. The hit rate among all sequences tested is not known here.
Target: furin, P09958
Assay: furin cleavage Z-score vs untreated control; higher = more cleavage, active = 3.5 or more, inactive = 1 or less, 8 variable residues between constant flanks
Method in brief: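 Purified furin digested bead-held 8-mer peptide–cDNA fusions at 1:10 enzyme:substrate in 0.01 ml of 50 mM HEPES pH 7.5 with CaCl2 and NaCl for 7.5, 15 or 30 min. The cleavage Z-score compares sequencing counts of released DNA with furin-free reactions on a log scale, with lowess adjustment and median absolute deviation scaling.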

furin, P09958, sequence (P09958 whole entry): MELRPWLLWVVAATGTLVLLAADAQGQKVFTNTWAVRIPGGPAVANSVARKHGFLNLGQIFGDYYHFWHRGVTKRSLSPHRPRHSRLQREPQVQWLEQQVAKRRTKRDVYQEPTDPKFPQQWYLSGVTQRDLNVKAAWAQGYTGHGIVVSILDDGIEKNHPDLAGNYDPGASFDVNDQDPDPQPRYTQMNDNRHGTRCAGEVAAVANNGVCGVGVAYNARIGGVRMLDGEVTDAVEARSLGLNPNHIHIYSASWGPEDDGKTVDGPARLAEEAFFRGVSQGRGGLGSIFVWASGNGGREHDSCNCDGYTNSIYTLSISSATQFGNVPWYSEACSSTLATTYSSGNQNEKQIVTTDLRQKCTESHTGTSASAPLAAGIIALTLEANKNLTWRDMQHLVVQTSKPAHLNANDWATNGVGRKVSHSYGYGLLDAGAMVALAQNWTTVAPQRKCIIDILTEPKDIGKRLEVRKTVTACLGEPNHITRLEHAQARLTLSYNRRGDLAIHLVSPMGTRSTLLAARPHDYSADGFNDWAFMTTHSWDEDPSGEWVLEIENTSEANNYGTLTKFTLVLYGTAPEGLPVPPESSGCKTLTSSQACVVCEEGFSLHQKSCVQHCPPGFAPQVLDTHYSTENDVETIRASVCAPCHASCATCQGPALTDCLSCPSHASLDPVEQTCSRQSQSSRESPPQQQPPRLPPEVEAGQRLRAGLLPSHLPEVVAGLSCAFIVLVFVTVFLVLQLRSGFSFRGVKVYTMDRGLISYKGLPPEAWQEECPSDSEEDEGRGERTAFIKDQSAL

Sequence | furin cleavage Z-score (7.5 min) | furin cleavage Z-score (15 min) | furin cleavage Z-score (30 min)
CAMEECSQHSAGNASASA [HC1777] | 2.1 | 0.565 (inactive) | 0.168 (inactive)
CAPPEELKFQAGNASASA [NG7] | -0.102 (inactive) | -1.12 (inactive) | 0.127 (inactive)
CARANRIVNAAGNASASA [FS-2392] | 0.0348 (inactive) | -1.24 (inactive) | -1.84 (inactive)
CATFWAKHMWAGNASASA [HC1040] | 0.313 (inactive) | -0.474 (inactive) | 0.00738 (inactive)
CARLRRTMLVAGNASASA [FS-2996] | 0.457 (inactive) | -0.166 (inactive) | 0.463 (inactive)
CARLHRFDSQAGNASASA [FS-2569] | -0.521 (inactive) | 0.134 (inactive) | 0.911 (inactive)
CARLRRRASQAGNASASA [FS-2995] | 2.66 | 4.61 (active) | 4.94 (active)
CARLRRILEVAGNASASA [FS-2433] | -1.97 (inactive) | -0.173 (inactive) | 0.88 (inactive)
CARLRRASWVAGNASASA [FS-3197] | 1.44 | 1.96 | 4.56 (active)
CASAPPGDPPAGNASASA [HC1544] | -0.56 (inactive) | -0.28 (inactive) | -0.205 (inactive)
CAAPRRFRRSAGNASASA [FS-399] | 9.1 (active) | 8.32 (active) | 8.51 (active)
CAQARRFRRSAGNASASA [FS-844] | 14.3 (active) | 14.1 (active) | 9.61 (active)
CAFVQRFRRSAGNASASA [FS-236] | 11.9 (active) | 11.2 (active) | 9.2 (active)
CAAPRRPRRPAGNASASA [FS-116] | 0.169 (inactive) | 0.142 (inactive) | 0.528 (inactive)
CAAPERERRSAGNASASA [FS-215] | 8.78 (active) | 11.7 (active) | 7.74 (active)
CAALGLERRSAGNASASA [FS-1444] | -0.628 (inactive) | -0.614 (inactive) | 0.553 (inactive)
CADEEVVTSTAGNASASA [HC2292] | 1.62 | 0.883 (inactive) | 1.1
CATTPCSGSPAGNASASA [HC1939] | 0.991 (inactive) | -1.49 (inactive) | 0.61 (inactive)
CAEVSCHRPSAGNASASA [HC2357] | 0.821 (inactive) | 0.257 (inactive) | -0.805 (inactive)
CAVVCCSMDYAGNASASA [HC2071] | -0.0968 (inactive) | 0.0602 (inactive) | -0.172 (inactive)
CATTECSGSWAGNASASA [HC1872] | -0.691 (inactive) | -0.533 (inactive) | -0.721 (inactive)
CANNHVYRRSAGNASASA [FS-834] | 2.73 | 4.48 (active) | 3.35

From the supplement of paper PMC3545927
